Rab9 promoter act = activates the Rab9 promoter; Potency, µM (highest dose often 9.22 µM), without a hit: top-dose activation, negative = inhibition, hits mostly activators; Huh7 Rab9 promoter-luciferase reporter, luminescence, 24 h; actives 2.8% (n = 320,000); also: % of control where 0% means no effect; nearly all actives have a fitted effect of over 60% in size
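Huh7 cells stably carrying a Rab9 promoter-luciferase reporter, 1500 cells per well in OP-MEM I with 10% FBS, treated with compound 24 hours at 37C. Luciferase activity read by luminescence after 10 minutes with Amplite reagent.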
FLuc counter = inhibits or activates purified firefly luciferase, miR-21 counter-screen. P08659. purified FLuc, Km substrates, luminescence inhibition. Potency, µM (titrated, usually from 57.5 µM), without a hit: top-dose activity change, negative = inhibition, usual class: inhibitors. actives 6.9% (n = 360,000). AID 588342;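 also: plate controls were vehicle for no effect and reference inhibitor for full effect; nearly all actives have a fitted effect of over 55% in size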
Target sequence (P08659 whole entry, looked up): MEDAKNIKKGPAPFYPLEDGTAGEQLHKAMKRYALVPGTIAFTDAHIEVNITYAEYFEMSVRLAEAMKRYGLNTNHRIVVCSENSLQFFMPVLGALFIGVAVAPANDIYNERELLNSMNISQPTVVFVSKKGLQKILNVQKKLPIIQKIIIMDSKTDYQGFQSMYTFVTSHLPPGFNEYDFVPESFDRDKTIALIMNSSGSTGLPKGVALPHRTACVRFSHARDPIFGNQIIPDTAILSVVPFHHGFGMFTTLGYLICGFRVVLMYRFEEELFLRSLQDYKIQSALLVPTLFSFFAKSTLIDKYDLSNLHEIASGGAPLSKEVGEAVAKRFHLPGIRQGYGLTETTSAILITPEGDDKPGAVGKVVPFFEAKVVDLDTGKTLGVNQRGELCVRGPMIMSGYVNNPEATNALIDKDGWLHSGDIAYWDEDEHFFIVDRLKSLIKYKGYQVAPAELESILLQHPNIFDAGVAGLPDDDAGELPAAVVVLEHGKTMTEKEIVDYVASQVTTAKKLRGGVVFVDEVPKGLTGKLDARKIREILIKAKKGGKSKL
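Purified P. pyralis luciferase (10nM final) with 10uM D-luciferin and 10uM ATP (Km levels) in 50mM Tris acetate pH 7.5, 10mM Mg acetate, 0.01% Tween-20, 0.05% BSA; qHTS 6-point titration, ~60 µM downward; luminescence read.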
Luc counter = counter-screen: inhibitors of Kinase-Glo firefly luciferase; Q27757; Kinase-Glo luciferase, ATP luminescence, 8 min; Potency, µM (doses to about 38.3 µM), without a hit: top-dose activity change, negative = inhibition, actives largely listed as inhibitors; actives 0.28% (n = 200,000); AID 1379; also: % is scaled to controls: 0 for no effect and ±100 for the full control effect; nearly all actives have a fitted effect of over 60% in size
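Inhibition of Kinase-Glo luciferase light generation was assessed at 10 uM ATP in pH 7.2 imidazole buffer, with luminescence measured after eight minutes at ambient temperature.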
ELG1 genotox = inducers of genotoxicity in HEK293T ELG1-luciferase cells. actives 1.3% (n = 330,000). HEK293T ELG1-luciferase reporter, luminescence, 16 h. Potency, µM (highest dose often 46 µM), for the others: top-dose activity change, positive = activation, actives largely listed as activators. AID 504466; also: % of control where 0% means no effect; nearly all actives have a fitted effect of over 60% in size
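HEK293T cells expressing luciferase-tagged ELG1 were exposed to compound or DMSO vehicle for 16 hr at 37 °C and 5% CO2. Luciferase activity was then measured with ONE-Glo after 30 min at room temperature.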
NPC1 prom act = activators of NPC1 promoter. Potency, µM (highest dose often 9.22 µM), inactives show top-dose activation, hits mostly activators. actives 2.4% (n = 320,000). AID 485313. Huh7 NPC1 promoter luciferase reporter, 24 h; also: % of control where 0% means no effect; nearly all actives have a fitted effect of over 60% in size
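Huh7 reporter cells (NPC1 promoter driving luciferase) are dosed with compound for 24 h at 37 °C, 5% CO2; luciferase detection reagent is then added and luminescence measured after 10 min at ambient temperature.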
SMN2 splice enh = SMN2 splice variant enhancement | HEK293 SMN2-luciferase splicing reporter, luminescence, 30-36 h | Potency, µM (highest dose often 46.1 µM), inactives show at the top dose activity change, positive = activation, most hits filed as activators | actives 2.8% (n = 210,000); also: % of control where 0% means no effect; nearly all actives have a fitted effect of over 55% in size
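HEK293 cells carry an SMN2 […]–luciferase reporter in which exon 7 inclusion puts luciferase in frame. Cells were plated 10-12 h before compound addition, then incubated 30-36 h at 37C. ONE-Glo luminescence was read; sodium butyrate at 4.5 mM final served as control.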
* marks the source's active call; other numbers are inactive results; ? = inconclusive; . = no result shown; [ ] = dose if it differs, or a comment. Sampled rows, rich in hits. Any-hit rate of the full collection: about 7.5%. Calls follow the shape of the dose curve; as a rule, active = well fitted curve in the direction sought with a large enough effect; inconclusive = small, poorly fitted or top-dose-only effect, or another doubt; inactive = no such curve, though single readings can be large; an effect the other way counts as inactive or inconclusive. Potency is read from the fitted curve at half-maximal effect.

SMILES | Rab9 promoter act | FLuc counter | Luc counter | ELG1 genotox | NPC1 prom act | SMN2 splice enh
COc1cccc2sc(Nc3nc(-c4ccccn4)cs3)nc12 | ? | 12µM* | . | 9% | 21% | .
COc1ccccc1NC(=O)c1sc2nc3c(cc2c1N)CCCCCC3 | . | -11% | . | . | . | -5%
CC(C)(C)c1nn(-c2ccccc2)c2[nH]c(=O)c(C=O)cc12 | 2% | 4% | . | 1% | 1% | .
O=C(COC(=O)CNS(=O)(=O)/C=C/c1ccccc1)Nc1cc(S(=O)(=O)N2CCCCC2)ccc1Cl | 1% | -4% | 0% | -6% | -5% | 8%
Cc1c(C(=O)Nc2ccccc2N2CCN(C)CC2)oc2ccc(F)cc12 | 13% | ? | . | -2% | 13% | .
COc1ccc(CC(=O)Nc2ccc(-c3cn4ccc(C)cc4n3)cc2)cc1 | ? | ? | -5% | 21µM* | ? | -5%
Cc1ccc(C(=O)COc2ncnc3cc(Cl)ccc23)cc1 | 26% | ? | . | 9% | 27% | .
CC(Oc1ccc(Cl)cc1Cl)C(=O)NCCCN1CCOCC1 (configuration not stated) | 0% | 0% | 2% | 3% | 6% | -9%
COc1cccc(NC(=O)C(=O)NCC2CCCN2S(=O)(=O)c2ccccc2)c1 (configuration not stated) | ? | 15µM* | . | 3% | 16% | .
CCN(C(=O)Nc1cccc(Cl)c1)c1ccccc1 | 6% | -2% | . | -4% | -4% | .
CSCCC(NC(=O)c1ccc(Cl)cc1Cl)C(=O)NNC(=O)c1ccncc1 (configuration not stated) | -6% | 15µM* | . | 1% | -3% | .
CCOc1ccc(NC(=O)Cn2c(=O)n(-c3cccc(Cl)c3)c(=O)c3c2c2cc(C)ccc2n3C)cc1 | . | 3% | . | . | . | .
Cc1ccc(NC(=O)c2cc3c(s2)CCCC3)cc1S(=O)(=O)Nc1ccccc1Cl | -5% | 17µM* | 0% | -8% | -7% | -60%
CCN(CC)S(=O)(=O)c1nnc(NC(=O)COc2ccccc2F)s1 | . | 11µM* | . | . | . | .
COc1ccc(NC(=O)O/N=C/c2ccncc2)cc1 | 17% | ? | 1% | 14% | 16% | -8%
CCC(C)NC(=O)Cn1c(COc2ccc(Cl)cc2Cl)nc2ccccc21 (configuration not stated) | ? | 6µM* | -2% | ? | 24% | 22µM*
CCCCN1C=CC(=C2C(=O)c3ccccc3C2=O)C=C1 | 0.032µM* | 0.13µM* | 1.1µM* | ? | ? | -67%
Cc1cc(C)c2c(CC(=O)Nc3nnc(C(C)C)s3)coc2c1 | . | 0% | . | . | . | 8%
Cc1ccc(CNC(=O)C(Cc2ccccc2)NS(=O)(=O)c2cccs2)cc1 (configuration not stated) | -5% | -2% | 20% | -3% | 2% | 18µM*
CCOC(=O)c1c(C)c(-c2ccccc2)n(CC(=O)Nc2cc(C)cc(C)c2)c1C | . | 5% | . | . | . | 4%
CN1CCN(Cc2nc(N)nc(Nc3ccc4c(c3)OCCO4)n2)CC1 | 4µM* | ? | -1% | ? | 3.5µM* | 28%
CC(C)c1ccc(NC(=O)c2cccnc2)cc1 | 4µM* | 17µM* | 0% | 21µM* | ? | ?
Cc1ccc(S(=O)(=O)N2CCc3ccccc3C2CN2C(=O)c3ccccc3C2=O)cc1 (configuration not stated) | -8% | -1% | 1% | -15% | -4% | -17%
COc1ccc(S(=O)(=O)Nc2cccc(-c3ccc(N4CCCC4)nn3)c2)cc1F | . | 13µM* | . | . | . | .
O=C(CSc1nnc(CNC(=O)c2ccccc2)o1)Nc1ccc2c(c1)OCCO2 | 6% | ? | . | 4% | 6% | .
Clc1ccc(-c2cc(CN3CCCCC3)no2)cc1Cl | 23% | 19µM* | . | 10% | 22% | .
COc1ccc2nc(-c3ccccc3)cc(OC)c2c1 | 20% | 12µM* | -4% | ? | 18% | ?
